Experimental data from PubChem BioAssay AID1220 (Sanford-Burnham Center for Chemical Genomics, 2008).
Hit rate of the full screen: of about 190,000 compounds, about 1,300 (0.68%) were called active. What follows is part of a selection rich in actives, with near analogues and random picks from the rest. Values without a mark were called inactive. No stated cut-off is given here; in the data, active means inhibition above about 50%; inactive means the rest.

molecular target: Mannose-6-phosphate isomerase (Homo sapiens) (UniProt P34949); assay: human PMI inhibitors, high substrate, primary screen, biochemical, fluorescence intensity, high mannose 6-phosphate (AID 1220); conditions: recombinant PMI enzyme, coupled fluorescence intensity; at 20 µM; active compounds read high
Sequence (P34949 whole entry, looked up): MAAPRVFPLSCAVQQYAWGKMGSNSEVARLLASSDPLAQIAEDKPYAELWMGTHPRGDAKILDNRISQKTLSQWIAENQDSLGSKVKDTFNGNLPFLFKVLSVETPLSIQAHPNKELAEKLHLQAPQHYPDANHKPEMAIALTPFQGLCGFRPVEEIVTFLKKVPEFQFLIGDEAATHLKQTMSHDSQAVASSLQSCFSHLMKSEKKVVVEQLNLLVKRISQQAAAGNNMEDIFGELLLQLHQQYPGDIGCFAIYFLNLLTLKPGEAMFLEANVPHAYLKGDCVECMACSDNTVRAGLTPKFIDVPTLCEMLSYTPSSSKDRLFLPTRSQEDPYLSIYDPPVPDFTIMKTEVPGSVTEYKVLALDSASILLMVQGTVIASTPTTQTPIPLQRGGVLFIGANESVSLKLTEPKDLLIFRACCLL

SMILES	inhibition
COc1cccc(CN2CCNC(=O)C2CC(=O)NCCn2cccn2)c1OC (stereo not drawn)	16.7%
Cc1[nH]n(-c2ccccc2)c(=O)c1/C=N/NC(=O)COc1ccccc1[N+](=O)[O-]	58.1% (active)
CCn1c2ccccc2c2cc(NC(=O)C(=O)N3CCOCC3)ccc21	50.2% (active)
CCOC(=O)c1cnc2ccc(OC)cc2c1NCc1ccccc1	27.2%
COc1ccc(C(=O)N/N=C(\C)CC(=O)N2CCN(C=O)CC2)cc1	-9.2%
CCn1c(CN2CCN(CCO)CC2)nc2ccccc21	2.7%
COc1cc(CN2CCN(Cc3ccc(SC)cc3)CC2)cc(OC)c1O	62.1% (active)
COc1ccc(NC(=O)c2cc(S(=O)(=O)N3CCCCC3)ccc2N2CCCCC2)cn1	55.3% (active)
O=C(C/C=N/OCc1ccc(F)cc1Cl)c1cnc(-c2ccccc2)s1	-2.1%
CC1=NOC(=O)/C1=C/c1ccc(-c2ccc(Cl)cc2)o1	13.4%
Fc1ccc(C2=Nc3cccc4cccc(c34)N2)cc1	45.2%
CCOc1ccccc1N1CCN(CC(=O)Nc2nnc(CC)s2)CC1	-13%
COc1cccc(CNC(=O)CC(NC(C)=O)c2ccccc2)c1 (stereo not drawn)	1%
CCC(CC)c1nnc(NC(=O)c2ccco2)s1	8.5%
COc1cccc(-c2nn3c(-c4cc(C)[nH]n4)nnc3s2)c1	-5.7%
Cc1noc(C)c1C(=O)N1CCN(Cc2ccc3c(c2)OCO3)CC1	6.8%
CC(C)C(NC(=O)c1ccc(Br)cc1)C(=O)NC1=NCCS1 (stereo not drawn)	-3%
COC(=O)C1=C(C)NC(=O)/C1=C\c1cc(C)n(-c2ccccc2F)c1C	-51.3%
CCn1c(SCC(=O)N/N=C/c2ccc(C)o2)nnc1-c1ccccc1	3.1%
CC(O)CNCc1ccc(-c2ccccc2)cc1 (stereo not drawn)	0.1%
O=C1NC(=S)S/C1=C\c1ccc(SCc2ccccc2)o1	66.9% (active)
CN1CCN(CC(O)(c2ccc(Cl)cc2)c2ccc(Cl)cc2)CC1	55.4% (active)
COc1cc(OC)cc(C(=O)NC(C(=O)O)C23CC4CC(CC(C4)C2)C3)c1 (stereo not drawn)	-4.9%
CC1CCc2c(C(=O)Oc3cccc(-n4cnnn4)c3)csc2C1 (stereo not drawn)	15.6%
CC(C)N1C(=O)CC(Nc2cccc3cccc(N)c23)C1=O (stereo not drawn)	64.5% (active)

SMILES	inhibition
O=C(N/N=C/c1c[nH]c2ccccc12)c1ccn(Cc2ccc(Cl)cc2)n1	1.6%
CCc1ccc(C(=O)CSc2ncn[nH]2)cc1	-20.5%
CCOC(=O)N1CCN(c2c(NCC3CCN(Cc4cccc(C)c4)CC3)c(=O)c2=O)CC1	8.2%
CC1(C)CC(=O)c2cnc3c(C#N)cnn3c2C1	6.6%
O=C(NCCn1ccc2ccccc21)C1CCCCC1	1.5%
COc1cc(C2CC(=O)NC3=C2C(=O)CC(C)(C)C3)cc(OC)c1O (stereo not drawn)	54.4% (active)
C(=Nc1ccc(Nc2ccccc2)cc1)c1ccc2ccccc2c1	-17.3%
COc1cc(CN2CCC(C(=O)N3CCN(c4ccccc4F)CC3)CC2)cc(OC)c1OC	9.1%
O=C(COC(=O)c1ccccc1[N+](=O)[O-])c1ccc(C2CCCCC2)cc1	-0.8%
CC(C)OCCCNc1ncc2c(n1)CC(c1cccs1)CC2=O (stereo not drawn)	61.9% (active)
NC(=O)C1(N2CCCCC2)CCN(CC(=O)Nc2cc(Cl)ccc2Cl)CC1	7.2%
COc1ccc(CC(=O)Nc2ccc(OC)c(NC(=O)c3ccco3)c2)cc1	11.2%
O=C(CCCSc1nc2ccccc2s1)NC1=NCCS1	1.7%
O=C(NCCN1CCCCC1)c1cc(OCC(F)(F)F)ccc1OCC(F)(F)F	7.9%
O=C(Oc1c(CN2CCOCC2)cc(Cl)c2cccnc12)c1ccccc1	56.3% (active)
Cc1cc(NC(=O)C23CC4CC(C2)CC(n2cnc([N+](=O)[O-])n2)(C4)C3)no1	11.1%
COc1cc(NC(=O)COC(=O)C2CC2)c(C)cc1[N+](=O)[O-]	-8%
CCCC(=O)Nc1ccc(S(=O)(=O)Nc2cc(C)nc(C)n2)cc1	4.9%
COCCn1c(C)cc(C(=O)COc2nc3ccccc3nc2C)c1C	8.5%
CCS(=O)(=O)c1c(S(=O)(=O)CC)c2ccccn2c1C(N)=O	-1%
CC(c1ccco1)N(C(=O)c1ccc(C(F)(F)F)cc1)c1ccccn1 (stereo not drawn)	8.9%
O=C(NCCN1CCOCC1)c1cc2cc(Br)ccc2oc1=O	9.2%
Nc1ccccc1N=c1ssnc1Cl	38.1%
CCc1ccc(C2=NN(S(C)(=O)=O)C(c3cccs3)C2)cc1 (stereo not drawn)	3.7%
Cc1cccc(NC(=O)c2ccoc2C)n1	9.2%

SMILES	inhibition
CCOc1ccc(N2C(=O)/C(=C/c3ccc(C)o3)N(C)C2=S)cc1	43.2%
Nc1c(C(=O)NCc2ccccc2)c2nc3ccccc3nc2n1CCCN1CCOCC1	49%
c1ccc(CN2CCN(C3=Nc4cccc5cccc3c45)CC2)cc1	21.9%
O=C(NC1CCCCC1)N1CCC(c2nc3ccccc3[nH]2)CC1	1.1%
CC(=O)NCCc1ccc(S(=O)(=O)N2CCOCC2)cc1	-2.7%
CC(=O)N1C(=O)/C(=C2\SC(=S)N(NS(=O)(=O)c3ccc(C)cc3)C2=O)c2ccccc21	38.2%
CCOc1cc(NC(=S)NCCCOC)c(OCC)cc1NC(=O)c1ccco1	50.7% (active)
CCOc1cc(/C=C2/N=C(C)C(C(=O)OC)=C2O)ccc1O	31.3%
CCn1c(N)nc2c1c(=O)n(C)c(=O)n2C	-1.8%
NNC(=O)COc1ccccc1[N+](=O)[O-]	4.8%
CN1CCN(c2ccc(NC(=O)c3sc4ccccc4c3Cl)cc2)CC1	10.7%
CCCNS(=O)(=O)c1ccc(CCC(=O)Nc2ccc3c(c2)OCO3)cc1	10.1%
O=S(=O)(c1ccccc1)N1CCN=C1SCc1ccccc1	-2.3%
CC1CCC(C(C)C)C(OP(=O)(c2ccc(N(C)C)cc2)C(O)c2cccnc2)C1 (stereo not drawn)	-4.5%
Oc1c(Cl)cccc1C=Nc1cc(C(F)(F)F)ccc1N1CCCC1	7.1%
CC(C)C(=O)NC(c1cccs1)c1cc([N+](=O)[O-])c2cccnc2c1O (stereo not drawn)	46.5%
O=C1COc2ccc3ccccc3c2CN1	-0.8%
CC(C)(C)NC(=O)C(c1ccc(OCC(N)=O)cc1)N(C(=O)c1cccnc1)C1CC1 (stereo not drawn)	-7.4%
CCCCN1C(=O)/C(=C/C=C2\Oc3ccccc3N2CC)SC1=S	19.9%
COc1ccc(C(CC(=O)Nc2cc([N+](=O)[O-])ccc2OC)c2ccccc2)cc1 (stereo not drawn)	54.1% (active)
O=C(Cn1cnc2ccccc2c1=O)Nc1ccc2c(c1)OCO2	1%
CN(C)c1ccc(NC(=O)Nc2cccc3ccccc23)cc1	25.8%
C=CCOn1c(C)c(C(C)=O)c2c3nonc3ccc21	49.2%
CCOC(=O)CC1C(=O)NCCN1S(=O)(=O)c1ccccc1 (stereo not drawn)	-2.9%
CCCN1CCN(CCCNC(=S)Nc2ccc(OC)cc2)CC1	6.6%

SMILES	inhibition
CC(C)(C)c1ccc(NC(=O)COC(=O)CCN2C(=O)c3cccc([N+](=O)[O-])c3C2=O)cc1	3.2%
CCCC(=O)N1c2ccccc2C(=C2SC(C(=O)OC)=C(C(=O)OC)S2)C(=S)C1(C)C	32.9%
CCOc1cc(/C=C2\C(=O)N(CCc3ccc(OC)c(OC)c3)C(C)=C2C(=O)OC)ccc1O	50.6% (active)
Cc1oc(/N=C/c2ccccc2O)c(C#N)c1C	-16.8%
COc1ccccc1NC(=O)Cn1cnc2sc(C(=O)NCc3ccco3)c(C)c2c1=O	-4.1%
O=[N+]([O-])c1ccc(Oc2cccc3cccnc23)c([N+](=O)[O-])c1	11.4%
O=C(Nc1cccn(Cc2c(Cl)cccc2Cl)c1=O)C1CC1	3.9%
O=[N+]([O-])c1cc2c(cc1/C=N/n1cnnc1)OCO2	13%
O=C(c1cncc(Br)c1)N1CCN(c2ccc(N3CCOCC3)nn2)CC1	4.8%
CCCn1c(O)c(CN2CCCC(C)C2)c(C)c(C#N)c1=O (stereo not drawn)	39.4%
Nc1ccc2oc(-c3cccc4ccccc34)nc2c1	45.3%
S=C(Nc1ccc(Cl)c(Cl)c1)N1CCOCC1	10.9%
CC(C)(C)NS(=O)(=O)c1ccc(OCC(=O)NCCC2=CCCCC2)cc1	1.2%
C=CCN(CC=C)C(=S)Nc1ccc2nsnc2c1	55.3% (active)
CC(C)C(c1nnnn1Cc1ccc(F)cc1)N1CCN(C2CCCC2)CC1 (stereo not drawn)	3%
N#CCn1c2ccccc2c2nc3ccccc3nc21	55.3% (active)
COC(=O)c1ccccc1NC1=C/C(=N\S(=O)(=O)c2cccs2)c2ccccc2C1=O	-25.4%
Cc1[nH]c2ccccc2c1CCNC(=O)c1c(N)no[n+]1[O-]	15.2%
O=C(CCNc1ccc(F)cc1)c1cccc([N+](=O)[O-])c1	48.4%
O=C(NC(c1ccccc1)c1cc(Cl)c2cccnc2c1O)c1cccnc1 (stereo not drawn)	23.4%
Cc1cccc(N=Cc2cc3c(cc2[N+](=O)[O-])OCO3)c1	62.2% (active)
COc1ccc(/C(=C\Nc2ccc(C)c(C)c2)C(C)=O)cc1OC	56.5% (active)
COc1ccc(/C=C2\CC/C(=C\c3ccc(OC)cc3OC)C2=O)c(OC)c1	13.5%
